# Measured values from PubChem BioAssay (NCATS).
# Inconclusive results are not listed. Entries that show only a call come without a potency. The source made the active and inactive calls. Unless noted, the call rests on the fitted dose curve; in most records, active means well fitted curve in the direction sought with a large enough effect; inconclusive means small, poorly fitted or top-dose-only effect, or another doubt; inactive means no such curve, though single readings can be large; an effect the other way counts as inactive or inconclusive.
# Experiments:
# [1] = biological target: Lysosomal acid glucosylceramidase (Homo sapiens) (UniProt P04062); experiment: Glucocerebrosidase-p2 (AID 348; in the data active means potency below about 10 µM; further: potency means the concentration at half of the fitted maximal effect); settings: purified GBA, blue fluorogenic substrate, 40 min
# Sequence of Lysosomal acid glucosylceramidase (Homo sapiens) (P04062 whole entry, looked up): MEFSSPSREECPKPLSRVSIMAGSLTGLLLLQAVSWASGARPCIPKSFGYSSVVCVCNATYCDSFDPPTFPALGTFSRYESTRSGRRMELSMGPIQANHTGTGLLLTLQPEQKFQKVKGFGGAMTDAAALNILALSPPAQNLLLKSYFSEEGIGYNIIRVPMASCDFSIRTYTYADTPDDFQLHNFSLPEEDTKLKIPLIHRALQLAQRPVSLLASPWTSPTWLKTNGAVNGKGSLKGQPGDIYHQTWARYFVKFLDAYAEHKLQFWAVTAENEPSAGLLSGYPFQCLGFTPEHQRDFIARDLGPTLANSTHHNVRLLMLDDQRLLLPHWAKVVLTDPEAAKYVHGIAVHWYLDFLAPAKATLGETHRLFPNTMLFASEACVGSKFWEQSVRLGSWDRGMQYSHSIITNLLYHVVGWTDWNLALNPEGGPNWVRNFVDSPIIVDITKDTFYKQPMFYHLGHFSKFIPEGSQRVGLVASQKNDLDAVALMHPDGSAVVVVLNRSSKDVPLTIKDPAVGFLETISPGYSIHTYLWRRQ
# Method in brief: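 Normal human glucocerebrosidase (0.2 nM) with blue fluorogenic substrate (80 uM final) in citrate/phosphate pH 5.9 with 10mM sodium taurocholate, 0.01% tween-20; 40 min RT, NaOH/glycine stop; fluorescence Ex 365/Em 440; AC50 from a titration from 0.6 nM upwards.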
# [2] = biological target: Glucocorticoid receptor (Homo sapiens) (UniProt P04150); experiment: GR-GFP Redistribution (AID 450;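 active means compounds whose dose series gives a full or clear partial fitted curve of increased nuclear translocation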; further: potency means the concentration at half of the fitted maximal effect); settings: U2OS GR-GFP nuclear translocation, laser cytometry, 2 h
# Sequence of Glucocorticoid receptor (Homo sapiens) (P04150 whole entry, looked up, the tested form may be a part): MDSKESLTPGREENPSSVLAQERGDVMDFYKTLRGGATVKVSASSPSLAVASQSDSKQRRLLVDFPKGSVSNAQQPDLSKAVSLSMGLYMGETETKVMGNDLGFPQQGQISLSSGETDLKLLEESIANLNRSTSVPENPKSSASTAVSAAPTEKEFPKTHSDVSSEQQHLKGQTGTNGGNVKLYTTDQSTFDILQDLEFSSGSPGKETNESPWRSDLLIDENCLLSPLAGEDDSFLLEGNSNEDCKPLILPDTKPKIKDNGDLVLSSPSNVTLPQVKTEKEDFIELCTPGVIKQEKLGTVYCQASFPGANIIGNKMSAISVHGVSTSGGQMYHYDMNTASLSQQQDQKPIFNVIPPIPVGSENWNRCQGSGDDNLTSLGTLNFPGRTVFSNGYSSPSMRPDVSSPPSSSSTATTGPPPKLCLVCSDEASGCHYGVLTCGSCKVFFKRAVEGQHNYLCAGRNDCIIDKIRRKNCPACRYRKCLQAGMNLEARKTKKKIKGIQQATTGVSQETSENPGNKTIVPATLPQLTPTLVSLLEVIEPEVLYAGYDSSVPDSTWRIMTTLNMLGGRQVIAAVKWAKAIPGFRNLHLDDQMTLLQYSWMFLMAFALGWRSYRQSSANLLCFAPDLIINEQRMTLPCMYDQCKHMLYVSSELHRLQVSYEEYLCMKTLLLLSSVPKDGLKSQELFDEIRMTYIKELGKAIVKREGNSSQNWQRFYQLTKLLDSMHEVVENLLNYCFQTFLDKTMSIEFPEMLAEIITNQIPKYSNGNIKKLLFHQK
# [3] = biological target: Glucocorticoid receptor (Homo sapiens) (UniProt P04150); experiment: GR-EFC Redistribution (AID 451; calls by dose curve; further: potency means the concentration at half of the fitted maximal effect); settings: CHO-K1 GR-EFC translocation, beta-gal luminescence, 2 h
# Method in brief: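 CHO-K1 cells expressing nuclear EA and GR-ED fragments of b-gal; compounds titrated up to 46 uM final, 2 h at 37 C. GR nuclear translocation read as complemented b-gal luminescence after 1 h RT detection.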
# [4] = biological target: Mitogen-activated protein kinase 10 (Mus musculus) (UniProt Q61831); experiment: JNK3 AlphaScreen Assay (AID 530; active means well fitted curve in either direction with a large enough effect, not every such curve was filed as active;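 further: kinase came from lysate of stimulated human HepG2 cells; signal reports phosphorylation of biotinylated GST-cJun 1-79 at Ser73 with 10 µM ATP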)
# Method in brief: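 Activity was read by AlphaScreen after JNK3-containing HepG2 lysate (cytokine pre-activated) phosphorylated biotinylated GST-cJun with 10 uM ATP at room temperature. Phospho-Ser73 cJun antibody with Protein-A acceptor beads provided detection.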
# [5] = biological target: 3',5'-cyclic-AMP phosphodiesterase 4B (Homo sapiens) (UniProt Q07343); experiment: qHTS Assay for Inhibitors of PDE-IV (AID 607; active means well fitted activation curve with a large enough effect in the main read-out, with a control signal flat, not every such curve was filed as active)
# Sequence of 3',5'-cyclic-AMP phosphodiesterase 4B (Homo sapiens) (Q07343 whole entry, looked up): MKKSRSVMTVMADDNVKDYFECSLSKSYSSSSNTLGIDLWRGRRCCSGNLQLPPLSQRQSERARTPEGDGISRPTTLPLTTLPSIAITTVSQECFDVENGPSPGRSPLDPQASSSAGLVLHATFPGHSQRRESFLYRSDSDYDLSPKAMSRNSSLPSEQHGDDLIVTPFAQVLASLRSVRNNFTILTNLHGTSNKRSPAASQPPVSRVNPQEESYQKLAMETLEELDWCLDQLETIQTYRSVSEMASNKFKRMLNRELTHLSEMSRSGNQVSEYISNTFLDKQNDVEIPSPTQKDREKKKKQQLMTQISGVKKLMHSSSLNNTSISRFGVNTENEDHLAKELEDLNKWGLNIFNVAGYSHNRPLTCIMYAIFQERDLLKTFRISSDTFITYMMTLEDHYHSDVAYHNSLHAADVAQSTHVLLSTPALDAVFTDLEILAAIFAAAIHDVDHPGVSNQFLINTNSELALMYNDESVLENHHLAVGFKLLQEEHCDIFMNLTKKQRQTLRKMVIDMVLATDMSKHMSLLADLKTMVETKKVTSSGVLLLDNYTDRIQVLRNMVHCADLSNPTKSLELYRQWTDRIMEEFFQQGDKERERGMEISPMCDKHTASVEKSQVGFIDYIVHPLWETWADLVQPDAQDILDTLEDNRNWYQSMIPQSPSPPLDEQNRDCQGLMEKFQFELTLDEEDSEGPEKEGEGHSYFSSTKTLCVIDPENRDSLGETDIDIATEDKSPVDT
# Method in brief: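 The readout is membrane depolarisation from a cAMP-sensing CNG channel, detected with a potential dye at ex 535/em 590. Cells were HEK293-derived (endogenous PDE-IV) at 1000 cells/well, titrated up to 22.9 uM final.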
# [6] = qHTS Assay for Lipid Storage Modulators (AID 1519; calls by dose curve); settings: Drosophila S3 cells, BODIPY lipid droplet/cell ratio, laser cytometry, cells loaded with oleic acid; for activity change, negative = inhibition: at 57.5 µM (top of the series)
# Method in brief: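 Cells seeded at 5,000 per well were treated with compounds over a concentration series and loaded with oleic acid (400 uM, as added). Lipid droplet fluorescence (488 nm excitation, 500-530 nm channel) was read by laser-scanning cytometry and normalized to 20 uM Triacsin C.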
# [7] = Counterscreen qHTS for small molecule stabilizers of the endoplasmic reticulum resident proteome: GLuc-NoTag assay (AID 1508627)
# Method in brief: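 Counterscreen line: SH-SY5Y-GLuc-NoTag. Seed, 5 h; compound, 19 h; thapsigargin 100 nM, 4 h; 37C/5% CO2. Readout: secreted GLuc luminescence, coelenterazine 0.07x final, no lysis.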
# [8] = Confirmatory qHTS for small molecule stabilizers of the endoplasmic reticulum resident proteome: Secreted ER Calcium Modulated Protein (SERCaMP) assay (AID 1508628); further: nearly all actives have a fitted effect of over 40% in size
# Method in brief: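 Reporter secretion upon ER calcium depletion (100 nM thapsigargin, 4 h, 37C) is measured as medium luminescence with coelenterazine, after 16 h compound pretreatment of SH-SY5Y-GLuc-SERCaMP cells; primary at three concentrations up to 38.3 uM, follow-up at 11 (up to 76.6 uM).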
# [9] = AP1 Signaling Pathway (AID 357; active means well fitted curve in either direction with a large enough effect, not every such curve was filed as active;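 further: ME-180 reporter cells stimulated with EGF at its EC50 level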); settings: ME-180 AP-1-bla reporter, EGF-induced, beta-lactamase ratio, 5 h; at 7.69 µM (top of the series) unless noted
# Method in brief: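 AP-1-bla ME-180 cells, Opti-MEM + 0.5% dialyzed FBS, plated overnight 37 °C. Cpd titration + EC50 EGF, 5 h 37 °C. CCF4 2.5 h RT; ex 405, em 460/530 ratio → %activity, AC50.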
# [10] = biological target: Cytochrome P450 1A2 (Homo sapiens) (UniProt P05177); experiment: p450-cyp1a2 (AID 410; calls by dose curve)
# Sequence of Cytochrome P450 1A2 (Homo sapiens) (P05177 whole entry, looked up): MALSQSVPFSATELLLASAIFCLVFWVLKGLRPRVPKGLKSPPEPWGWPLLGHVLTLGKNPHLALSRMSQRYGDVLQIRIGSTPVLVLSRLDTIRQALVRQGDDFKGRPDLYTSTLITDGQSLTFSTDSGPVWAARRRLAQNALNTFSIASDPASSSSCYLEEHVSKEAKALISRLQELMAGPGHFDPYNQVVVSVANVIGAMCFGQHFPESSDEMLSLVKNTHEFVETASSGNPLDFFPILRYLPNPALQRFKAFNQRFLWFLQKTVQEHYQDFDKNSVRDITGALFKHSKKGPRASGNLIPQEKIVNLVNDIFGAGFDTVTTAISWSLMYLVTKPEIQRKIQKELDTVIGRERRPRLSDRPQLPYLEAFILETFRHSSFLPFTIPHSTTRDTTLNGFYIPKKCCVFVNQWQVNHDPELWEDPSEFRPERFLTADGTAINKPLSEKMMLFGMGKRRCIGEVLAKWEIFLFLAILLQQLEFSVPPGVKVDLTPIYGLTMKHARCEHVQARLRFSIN
# Method in brief: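 O-Demethylation of luciferin 6' methyl ether by human CYP1A2 is monitored as luciferase luminescence. Substrate sits at Km (100uM); enzyme is 20nM. Values are scaled to 57 uM furafylline as maximal inhibition.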
# [11] = NFAT Signaling Pathway (AID 444; active means well fitted curve in either direction with a large enough effect, not every such curve was filed as active;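 further: carbachol stimulus at about its EC50 of 1 µM final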); settings: Jurkat NFAT-bla M1, carbachol, beta-lactamase ratio, 5 h; at 7.69 µM (top of the series) unless noted
# Method in brief: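 Jurkat cells with NFAT-driven β-lactamase reporter and co-expressed M1 receptor, stimulated with carbachol (final 1 uM, ~EC50), compound titration, 5 h at 37 °C. CCF4 loaded 1 h at RT; 460/530 nm ratio gave %activity and AC50.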
# [12] = Stat Signaling Pathway (AID 446; active means well fitted curve in either direction with a large enough effect, not every such curve was filed as active;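 further: ME-180 cervical cancer cells given 40 pM IL-6 alongside compound; SIE-controlled beta-lactamase reporter measured as 460/530 nm FRET emission ratio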); settings: ME-180 (cervical carcinoma) SIE beta-lactamase reporter, IL-6 stimulated, 5 h; at 7.69 µM (top of the series) unless noted
# Method in brief: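 Emission at 460 and 530 nm (excitation 405 nm) reports SIE-controlled beta-lactamase in ME-180 cells. Cells received compound with 40 pM IL-6 for 5 hrs at 37 C; data scaled between 300 pM IL-6 and 125 nM JAK-inhibitor controls.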
# [13] = biological target: Cytochrome P450 3A4 (Homo sapiens) (UniProt P08684); experiment: qHTS Assay for Activators of Cytochrome P450 3A4 (AID 885); further: nearly all actives have a fitted effect of over 65% in size
# Sequence of Cytochrome P450 3A4 (Homo sapiens) (P08684 whole entry, looked up): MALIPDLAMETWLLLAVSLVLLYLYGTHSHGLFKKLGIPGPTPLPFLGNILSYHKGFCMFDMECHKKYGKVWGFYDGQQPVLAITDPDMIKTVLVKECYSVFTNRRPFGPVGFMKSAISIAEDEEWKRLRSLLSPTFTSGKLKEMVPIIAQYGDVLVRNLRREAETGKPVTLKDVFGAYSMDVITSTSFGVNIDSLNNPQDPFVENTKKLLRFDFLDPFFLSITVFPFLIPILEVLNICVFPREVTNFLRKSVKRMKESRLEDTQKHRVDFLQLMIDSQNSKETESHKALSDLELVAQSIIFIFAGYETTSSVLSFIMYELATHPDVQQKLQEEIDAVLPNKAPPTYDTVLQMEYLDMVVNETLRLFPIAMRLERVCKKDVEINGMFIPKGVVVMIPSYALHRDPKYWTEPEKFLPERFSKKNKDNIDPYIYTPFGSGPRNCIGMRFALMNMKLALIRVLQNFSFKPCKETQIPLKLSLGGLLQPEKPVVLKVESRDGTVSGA
# Method in brief: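 Activators are scored by enhanced luminescence from CYP3A4 conversion of luciferin-PPXE (25uM, equal to KM) to luciferin, after 60 min at RT with an NADPH-regenerating system.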
# [14] = biological target: Dual specificity protein kinase CLK4 (Homo sapiens) (UniProt Q9HAZ1); experiment: qHTS Assay for Inhibitors of CDC-like Kinase 4 (Kinase-Glo Assay) (AID 1770); further: nearly all actives have a fitted effect of over 65% in size
# Sequence of Dual specificity protein kinase CLK4 (Homo sapiens) (Q9HAZ1 whole entry, looked up): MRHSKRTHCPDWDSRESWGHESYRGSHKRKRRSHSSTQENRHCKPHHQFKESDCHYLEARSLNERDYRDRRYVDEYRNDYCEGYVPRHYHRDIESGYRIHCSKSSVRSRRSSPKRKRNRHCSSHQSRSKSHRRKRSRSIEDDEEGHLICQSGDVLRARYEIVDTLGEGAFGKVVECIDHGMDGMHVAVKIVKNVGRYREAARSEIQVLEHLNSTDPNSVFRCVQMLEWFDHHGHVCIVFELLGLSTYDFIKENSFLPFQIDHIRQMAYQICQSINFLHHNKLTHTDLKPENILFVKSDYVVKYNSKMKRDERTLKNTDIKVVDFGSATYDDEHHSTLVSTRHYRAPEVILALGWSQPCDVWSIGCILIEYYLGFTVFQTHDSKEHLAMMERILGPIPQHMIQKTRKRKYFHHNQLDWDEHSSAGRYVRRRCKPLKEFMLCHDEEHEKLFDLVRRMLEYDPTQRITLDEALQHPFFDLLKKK
# Method in brief: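 Clk4 25 nM, RS peptide 100 uM, ATP 1 uM, pH 7.5 Tris, 10 mM MgCl2, 2.5 mM DTT; 4.5 h RT; ATP depletion read by Kinase-Glo luminescence.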
# [15] = biological target: Dual specificity protein kinase CLK4 (Homo sapiens) (UniProt Q9HAZ1); experiment: qHTS Assay for Inhibitors of CDC-like Kinase 4 (ADP-Glo Assay) (AID 1771); further: nearly all actives have a fitted effect of over 70% in size
# Method in brief: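 Compounds are pin-transferred onto substrate mix (100 uM RS peptide, 1 uM ATP), then 25 nM Clk4 is added. After 1 hr at room temperature, ADP-Glo reagent runs 45 min, detection reagent 30 min, then luminescence is read.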
# [16] = biological target: Dual specificity protein kinase CLK4 (Homo sapiens) (UniProt Q9HAZ1); experiment: qHTS Assay for Inhibitors of CDC-like Kinase 4 (ADP-FP Assay) (AID 1795);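 further: recombinant human CLK4 phosphorylating RS repeat peptide at 1 µM ATP; nearly all actives have a fitted effect of over 60% in size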
# Method in brief: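 Kinase activity was followed as ADP output, converted from fluorescence polarization with a calibration curve. Reactions ran one hour at low ATP (1 uM) with RS peptide substrate.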
# [17] = biological target: Ubiquitin carboxyl-terminal hydrolase 1 (Homo sapiens) (UniProt O94782); experiment: Inhibitors of USP1/UAF1: Pilot qHTS (AID 504865);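 further: rhodamine fluorescence freed from ubiquitin-rhodamine substrate followed over time; top concentration of the series differs between compounds; nearly all actives have a fitted effect of over 35% in size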
# Sequence of Ubiquitin carboxyl-terminal hydrolase 1 (Homo sapiens) (O94782 whole entry, looked up): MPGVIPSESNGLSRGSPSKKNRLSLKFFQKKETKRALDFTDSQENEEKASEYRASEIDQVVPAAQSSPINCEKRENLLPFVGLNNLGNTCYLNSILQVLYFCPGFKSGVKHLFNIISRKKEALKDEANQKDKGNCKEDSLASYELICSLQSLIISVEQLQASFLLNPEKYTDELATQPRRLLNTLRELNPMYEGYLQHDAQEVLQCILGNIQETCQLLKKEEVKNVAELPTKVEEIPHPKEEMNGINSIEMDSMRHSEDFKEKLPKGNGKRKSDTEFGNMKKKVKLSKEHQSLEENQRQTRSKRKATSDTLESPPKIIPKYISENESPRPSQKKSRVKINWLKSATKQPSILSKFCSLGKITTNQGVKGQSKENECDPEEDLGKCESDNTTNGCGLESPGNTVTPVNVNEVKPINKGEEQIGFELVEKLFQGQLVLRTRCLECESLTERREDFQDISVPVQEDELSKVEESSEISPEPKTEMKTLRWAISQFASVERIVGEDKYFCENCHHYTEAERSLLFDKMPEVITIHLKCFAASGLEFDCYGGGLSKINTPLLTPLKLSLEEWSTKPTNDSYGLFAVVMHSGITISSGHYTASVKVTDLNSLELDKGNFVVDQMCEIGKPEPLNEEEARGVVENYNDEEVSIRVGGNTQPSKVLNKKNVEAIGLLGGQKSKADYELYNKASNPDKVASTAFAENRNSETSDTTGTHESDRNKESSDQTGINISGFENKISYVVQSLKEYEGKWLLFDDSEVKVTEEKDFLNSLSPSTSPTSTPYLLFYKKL
# Method in brief: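 Enzyme-free wells gave the negative control, while test wells held 1nM USP1/UAF1 preincubated with compound for 15 min at room temperature. Ub-Rho at 150nM final started the reaction, and fluorescence at 480/540 nm was recorded kinetically.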
# [18] = measured here: cell count channel max response
# [19] = measured here: lipid channel max response
SMILES,Potency [1],Potency [2],Potency [3],outcome [4],Potency [5],"activity change, negative = inhibition [6]","max response [6, 18] [%]","max response [6, 19] [%]",Potency [7],Potency [8],"activity change, negative = inhibition [9]",Potency [10],"activity change, negative = inhibition [11]","activity, negative = inhibition [12]",Potency [13],Potency [14],Potency [15],Potency [16],Potency [17]
COc1ccc(-c2nc3cnc(N4CCNCC4)nc3n(-c3ccccc3)c2=O)cc1,> 11.4 µM (inactive),> 9.22 µM (inactive),> 46 µM (inactive),inactive,inactive,3% (inactive),10.3,4.43,inactive,inactive,–,–,–,–,–,–,–,–,–
Cc1nc2cnc(N3CCN(C)CC3)nc2n(Cc2ccc(F)cc2)c1=O,> 11.4 µM (inactive),> 9.22 µM (inactive),–,inactive,inactive,3.55% (inactive),-0.123,1.24,inactive,inactive,1.11% (inactive),inactive,-12.3% (inactive),-4.86% (inactive),inactive,inactive,inactive,inactive,inactive
